In the supplement of paper PMC3414501:
Counter-ions that a name gives are not always drawn. Values without a mark were called inactive.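 The calls were made as follows: active = score above 5; some higher scores were not called.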

tested on: S. cerevisiae SK1 pCDA2-eGFP (USY613), sporulating; assay: CDA2-GFP sporulation assay sensitivity score (z-score vs DMSO controls); higher = stronger inhibition of sporulation, active = hit call of the paper

Row | Structure (SMILES) | CDA2-GFP sporulation assay sensitivity score
1 | CN1CCN(c2c(F)cc3c(=O)c(C(=O)O)cn4c3c2SCC4)CC1 [Rufloxacin hydrochloride] (stock concentration (mM, diluted 1:100): 10) | -0.17
2 | CCOC(=O)OC(C)OC1=C(C(=O)Nc2ccccn2)N(C)S(=O)(=O)c2ccccc21 (configuration not stated) [Ampiroxicam] (stock concentration (mM, diluted 1:100): 10) | 3.3
3 | O=C(O)Cc1ccccc1Nc1c(Cl)cccc1Cl [Diclofenac] (stock concentration (mM, diluted 1:100): 10) | 0.82
4 | CC(=O)Oc1ccccc1C(=O)Nc1ncc([N+](=O)[O-])s1 [Nitazoxanide] (stock concentration (mM, diluted 1:100): 10) | 7.92 (active)
5 | O=C1c2c(O)cc(O)cc2OC(c2ccc(O)c(O)c2)C1O (configuration not stated) [Taxifolin] (stock concentration (mM, diluted 1:100): 10.1) | -0.02
6 | CSc1nc2cc(Cl)c(Oc3cccc(Cl)c3Cl)cc2[nH]1 [Triclabendazole] (stock concentration (mM, diluted 1:100): 10) | 0.58
7 | CS(=O)(=O)c1ccc(C2=C(c3ccccc3)C(=O)OC2)cc1 [Rofecoxib] (stock concentration (mM, diluted 1:100): 10) | 0.79
8 | CN1CCN(C2=Nc3cc(F)ccc3Cc3ccccc32)CC1 [Fluperlapine] (stock concentration (mM, diluted 1:100): 10) | 17.9 (active)
9 | C[C@H]1[C@H](OC(=O)CCC(=O)O)O[C@@H]2O[C@@]3(C)CC[C@H]4[C@H](C)CC[C@@H]1[C@@]24OO3 [Artesunate] (stock concentration (mM, diluted 1:100): 10) | 0.74
10 | COc1cc(C)c(Cc2cnc(N)nc2N)cc1OC [Ormetoprim] (stock concentration (mM, diluted 1:100): 10) | 0.05
11 | CCCc1nc(C)c2c(=O)nc(-c3cc(S(=O)(=O)N4CCN(CC)CC4)ccc3OCC)[nH]n12 [Vardenafil citrate] (stock concentration (mM, diluted 1:100): 7.2) | 4.72
12 | CCC(C)(C)N=C(NC#N)Nc1cccnc1 [Tocris-1355] (stock concentration (mM, diluted 1:100): 9.9) | 3.65
13 | CC1=C(C(=O)O)N2C(=O)[C@@H](NC(=O)[C@H](N)c3ccccc3)[C@H]2SC1 [Cephalexin monohydrate] (stock concentration (mM, diluted 1:100): 10) | -1.64
14 | CN(C)CCC(c1ccc(Cl)cc1)c1ccccn1 (configuration not stated) [Chlorpheniramine] (stock concentration (mM, diluted 1:100): 10) | -1.3
15 | C[C@@H]1O[C@@H](OC[C@H]2O[C@@H](Oc3c(-c4ccc(O)c(O)c4)oc4cc(O)cc(O)c4c3=O)[C@H](O)[C@@H](O)[C@@H]2O)[C@H](O)[C@H](O)[C@H]1O [Rutin] (stock concentration (mM, diluted 1:100): 10) | -0.59
16 | CC(C)NCC(O)COc1ccc(COCCOC(C)C)cc1 (configuration not stated) [Bisoprolol fumarate] (stock concentration (mM, diluted 1:100): 8.5) | 0.16
17 | CC[C@H](C)C(=O)O[C@H]1C[C@H](O)C=C2C=C[C@H](C)[C@H](CC[C@@H](O)C[C@@H](O)CC(=O)O)[C@H]21 [Pravastatin sodium] (stock concentration (mM, diluted 1:100): 9.5) | -1.3
